Assay results from PubChem BioAssay (NCATS).
Inconclusive results are not listed. Unmarked numbers belong to inactive results. The source made the active and inactive calls. Calls follow the shape of the dose curve; as a rule, active = well fitted curve in the direction sought with a large enough effect; inconclusive = small, poorly fitted or top-dose-only effect, or another doubt; inactive = no such curve, though single readings can be large; an effect the other way counts as inactive or inconclusive.

Each compound was assayed on Zika virus NS2B-NS3 protease (unlinked) (assay: Optimization of GU AMC qHTS for Zika virus inhibitors: Unlinked NS2B-NS3 protease assay (AID 1347151;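 also: 0% = no-inhibitor control and -100% = no-enzyme control; nearly all actives have a fitted effect of over 80% in size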)). Conditions: recombinant ZIKV NS2B-NS3 protease, fluorogenic AMC substrate; series mostly up to 52.5 µM; activity change, negative = inhibition: at the top concentration.
How it was run: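 Percent inhibition is derived from the 15-min change in AMC fluorescence, normalized against no-inhibitor and no-enzyme controls, then fitted to a 4-parameter Hill curve. Aprotinin was the intraplate control.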

SMILES	activity change, negative = inhibition [%]
COc1ccccc1N1CCN(CCCNc2cc(=O)n(C)c(=O)n2C)CC1	-5.17
CCCNC(=O)NS(=O)(=O)c1ccc(Cl)cc1	-2.4
CCN1CCC[C@H]1CNC(=O)c1cc(S(N)(=O)=O)ccc1OC	5.46
CC(=O)O[C@]1(C(C)=O)CC[C@H]2[C@@H]3C=C(Cl)C4=CC(=O)[C@@H]5C[C@@H]5[C@]4(C)[C@H]3CC[C@@]21C	-2.03
CC(=O)CCCCn1c(=O)c2c(ncn2C)n(C)c1=O	5.83
CC(C)NCC(O)COc1cccc2[nH]ccc12 (stereo unspecified)	-9.18

The compounds below were run on Zika virus NS2B-NS3 protease (assay: Primary screen GU AMC qHTS for Zika virus inhibitors (AID 1347154; also: nearly all actives have a fitted effect of over 70% in size; also: potency is read from the fitted curve at half-maximal effect;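 as to activity change, negative = inhibition: 0% = no-inhibitor control and -100% = no-enzyme control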)). Conditions: Zika NS2B-NS3 unlinked protease, AMC fluorogenic substrate; series mostly up to 54.1 µM; activity change, negative = inhibition: at the top concentration.
How it was run: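 Unlinked Zika NS2B hydrophilic domain–NS3 protease complex at 25 nM in 10 mM Tris-HCl pH 8.0, 0.01% Tween 20, with an AMC peptide substrate. Fluorescence change (340/450 nm) over 15 min at room temperature, normalized to controls, fitted to 4-parameter Hill.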

SMILES	Potency	activity change, negative = inhibition [%]
COc1ccccc1N1CCN(CCCNc2cc(=O)n(C)c(=O)n2C)CC1	inactive	
Nc1ncnc2c1ncn2[C@@H]1O[C@@H](CO)[C@H](O)[C@H]1O		4.36
O=C(O)c1cc(O)c2c(c1)C(=O)c1cccc(O)c1C2=O	24.8 µM (active)	
COc1ccc(-c2oc3c(CC=C(C)C)c(OC4O[C@H](CO)[C@@H](O)[C@H](O)[C@@H]4O)cc(O)c3c(=O)c2OC2O[C@@H](C)[C@H](O)[C@@H](O)[C@@H]2O)cc1 (stereo partly specified)		-13
COc1ccc2c3c1OC1C[C@@H](O)C=C[C@@]31CCN(C)C2 (stereo partly specified)		-5.16
O=c1cc(-c2cccc3c2Sc2ccccc2S3)oc(N2CCOCC2)c1		-18.9
CCCNC(=O)NS(=O)(=O)c1ccc(Cl)cc1		-4.32
CCN1CCC[C@H]1CNC(=O)c1cc(S(N)(=O)=O)ccc1OC	inactive	
c1cc(-c2sc(-c3ccncc3)c(-c3ccncc3)c2-c2ccncc2)ccn1		-0.495
CC(C)(Cc1ccc2ccccc2c1)NC[C@@H](O)COc1cccc(Cl)c1C#N		10.5
